The source made the active and inactive calls. The calls were made as follows: active = hit-call score of the fitted dose curve at least 0.9, where 1 is the maximum; inactive = score below 0.9.
Read-out: sulfotransferase 2A1 (SULT2A1), SULT2A1 (gene 6822)
Assay: LTEA_HepaRG_SULT2A1: Life Technologies and Expression Analysis (LTEA) Assay for sulfotransferase 2A1 (SULT2A1) using HepaRG (AID 2283531)
Details: mRNA level, 48 h; actives raise or lower the signal
Description: LTEA_HepaRG is a cell based, multiplexed-readout assay that uses HepaRG, a human liver cell line, with measurements taken at 48 hours after chemical dosing on a 96-well plate.LTEA_HepaRG_SULT2A1 is one of 102 assay component(s) measured in the LTEA HepaRG cell culture assay. It is a marker of NR mediated transport.Data from the assay component LTEA_HepaRG_SULT2A1 was analyzed into 1 endpoint. This assay endpoint, LTEA_HepaRG_SULT2A1, was analyzed with bidirectional fitting relative to DMSO as the negative control and baseline of activity. Using a type of inducible reporter, measures of mRNA induction for gain or loss-of-signal activity can be used to understand regulation of transcription factor activity. To generalize the intended target to other relatable targets, this assay endpoint is annotated to the transferase intended target family, where the subfamily is sulfotransferase.
A total of 1060 chemcials from the ToxCast library were tested in eight-point concentration-response experiments. Cell culture and cytotoxicity assays were conducted at Thermo Fisher Scientific's Custom Services facility (Madison, WI). A single lot of human HepaRG cells (Thermo Fisher Scientific, Frederick, MD) was used for the cell culture experiments. 96-well format collagen type I coated plates of human HepaRG cells were prepared using established methods. Briefly, cryopreserved HepaRG cells were thawed, plated at a density of approximately 100,000 cells/well in HepaRG Thaw, Plate, and General Purpose media (HPRG770, Thermo Fisher Scientific), and incubated for 48 hours. 0.5% DMSO was selected as vehicle control to balance the requisite need of DMSO in HepaRG cultures to maintain differentiation (for example, baseline metabolism, proportions of hepatocytes vs. cholangiocytes), while enabling further hepatic receptor pathway activation (for example, PXR and CAR) in response to chemical exposure. 48 hours after plating, the culture medium was replaced with HepaRG Serum-Free Incudtion Media. Cells were exposed to each test chemical in duplicate and maintained in CO2 incubators for another 48 hours. Chemical plates were thawed to room temperature and 200x concentrations of treatment groups were prepared. 8-point conentration-reponse curves were made with the highest exposure at 100 uM, followed by half-log dilutions, all in 0.5% DMSO. Each test plate contained variouse controls, induction positive controls (1mM phenobarbital), cytotoxicity positive controls ([…] aflatoxin B1), vehicle controls (0.5% DMSO), and total lysis controls (0.5% DMSO). Cell morphology images were taken using an Essen IncuCyte FLR automated microscope, with six 96-well plates imaged in about 24 minutes. Images were captured and exported and JPEG files. Spent culture media was transfered to black-well plates for the LDH assay, and remaining media was sorted at -80 C for later use. Cells were treated with RLT buffer and frozen until shipped for gene expression analysis. Total RNA was isolated from the cell suspension in 75 uL of Buffer RLT (Qiagen, Germantown, MD 20874) by Quintiles/Expression Analysis (Durham, NC) using a custom isolation procedure. Total RNA from each plate well was transferred to a preamplification plate. Fluidigm's 96.96 Dynamic ArrayTM (Fluidigm, Amsterdam, the Netherlands) technology was used for gene expression analyses by quantitative reverse transcription polymerase chain reaction (qRT-PCR, performed by Quintiles/Expression Analysis, Durham, NC)89. Standard TaqManTM Assays (Applied Biosystems/ThermoFisher Scientific, Foster City, CA) were used to assess the expression of 93 genes selected based on their selectivity and sensitivity to important hepatic receptors known to be modulated by environmental chemicals; importance in human hepatocyte functionality; and hepatotoxicity. […]

| Structure (SMILES) | outcome | AC50 |
| --- | --- | --- |
| CC1(C)CC(N=C=O)CC(C)(CN=C=O)C1 (stereo not given) | inactive | – |
| Nc1ccc(S(=O)(=O)c2ccc(N)cc2)cc1 | inactive | – |
| NS(=O)(=O)c1cc2c(cc1Cl)NCNS2(=O)=O | inactive | – |
| CCCCCC(=O)O | inactive | – |
| O=C(O)CCCCC(=O)O | inactive | – |
| Oc1ccc2c(c1)OC[C@@H](N1CCC(O)(c3ccc(F)cc3)CC1)[C@H]2O | inactive | – |
| Cc1nc(C)nc(N2C[C@@H](C)N(c3ccnc([C@@H](C)O)n3)[C@@H](C)C2)n1 | inactive | – |
| CNC(=O)[C@H]1O[C@@H](n2cnc3c(NCc4cc(Cl)ccc4OCc4cc(C)no4)ncnc32)[C@H](O)[C@@H]1N | inactive | – |
| CN1CCN(Cc2cc(-c3ccc4[nH]c(=O)oc4c3)co2)[C@@H](c2ccc(F)cc2)C1 | inactive | – |
| OC[C@@H](O)[C@@H](O)[C@H](O)[C@H](O)CO | inactive | – |
| O=C(OCCCCCOC(=O)c1ccccc1)c1ccccc1 | inactive | – |
| FC(F)(F)C(F)(F)C(F)(F)C(F)(F)C(F)(F)C(F)(F)CCI | inactive | – |
| Nc1ccc2c(c1)C(=O)c1ccccc1C2=O | inactive | – |
| CCCCCCCCCCCCCO | inactive | – |
| NC(=O)Cn1c(=O)cc(CCN2CCN(c3nccc4sccc34)CC2)c2ccc(F)cc21 | inactive | – |
| Cc1cccc(C)c1O | inactive | – |
| CC(C)(C)c1cc(O)c(C(C)(C)C)cc1O | – | 90.9 µM (active) |
| Cc1cc(=O)[nH]c(=S)[nH]1 | inactive | – |
| CN[C@H]1CC[C@@H](c2ccc(Cl)c(Cl)c2)c2ccc(S(N)(=O)=O)cc21 | – | 87.6 µM (active) |
| Cc1ccc(C)c(C)c1 | inactive | – |

| Structure (SMILES) | outcome | AC50 |
| --- | --- | --- |
| Cc1cccc([N+](=O)[O-])c1C | inactive | – |
| Cc1nc(-c2ccc3c(c2)CCN(CCC2CCC(NC(=O)/C=C/c4ccc(F)cc4)CC2)CC3)no1 (stereo not given) | inactive | – |
| Cc1ccc(Cl)cc1 | inactive | – |
| Cc1ccc(C(C)C)c(O)c1 | inactive | – |
| CCCc1cc(=O)[nH]c(=S)[nH]1 | inactive | – |
| COCCOC[C@H](CC1(C(=O)NC2CCC(C(=O)O)CC2)CCCC1)C(=O)Oc1ccc2c(c1)CCC2 (stereo not given in full) | inactive | – |
| O=[N+]([O-])C(CO)(CO)CO | inactive | – |
| CCCCOC(=O)CCCCCCCCC(=O)OCCCC | inactive | – |
| NCCO | inactive | – |
| C1CCC(SSC2CCCCC2)CC1 | inactive | – |
| C[C@]12C=CC(=O)C=C1CC[C@@H]1[C@@H]2C(=O)C[C@@]2(C)[C@H]1CC[C@]2(O)C(=O)CO | inactive | – |
| Cc1cc(NC(=O)C(=O)O)cc(C)c1Oc1ccc(O)c2c1CCC2 | – | 0.526 µM (active) |
| Nc1ccccc1N | – | 85.9 µM (active) |
| CC1(C)NC(=O)NC1=O | inactive | – |
| CCCCN(CCCC)CCCC | inactive | – |
| c1cc(-c2ccncc2)ccn1 | inactive | – |
| CCc1c(C(=O)NN2CCCCC2)nn(-c2ccc(Cl)cc2Cl)c1-c1ccc(Br)cc1 | – | 37.4 µM (active) |
| CC(=O)Oc1ccccc1C(=O)O | inactive | – |
| Nc1nc(N)c2nc(CNc3ccc(C(=O)N[C@@H](CCC(=O)O)C(=O)O)cc3)cnc2n1 | – | 0.0974 µM (active) |
| Cc1oc(-c2ccccc2)nc1CCOc1cccc2c1ccn2CCC(=O)O | – | 90.5 µM (active) |
